Results published in PubChem BioAssay (NCI).
Compounds without any hit were thinned out: in the full panel of roughly 83,000, 20% have a hit.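 Method: cells in 96-well plates; compound added at one concentration; 48 h incubation; percent growth measured; values under 10 scored active.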

Tests used:
Assay in all cases: NCI-60 one-dose screen, 48 h (100 = growth as untreated, 0 = no growth, -100 = all killed)
[1] = system: SK-MEL-2 melanoma; details: 10 µM
[2] = system: SN12C renal; details: 10 µM
[3] = system: UO-31 renal; details: 10 µM
[4] = system: TK-10 renal; details: 10 µM unless noted
[5] = system: ACHN renal; details: 10 µM
[6] = system: A498 renal; details: 10 µM
[7] = system: CCRF-CEM leukemia; details: 10 µM
[8] = system: MOLT-4 leukemia; details: 10 µM
[9] = system: SR leukemia; details: 10 µM
[10] = system: RPMI-8226 leukemia; details: 10 µM
[11] = system: OVCAR-8 ovarian; details: 10 µM
[12] = system: OVCAR-5 ovarian; details: 10 µM
[13] = system: OVCAR-4 ovarian; details: 10 µM
[14] = system: SK-OV-3 ovarian; details: 10 µM
[15] = system: IGROV1 ovarian; details: 10 µM
[16] = system: OVCAR-3 ovarian; details: 10 µM
[17] = system: HS 578T breast; details: 10 µM
[18] = system: NCI/ADR-RES ovarian; details: 10 µM
[19] = system: CAKI-1 renal; details: 10 µM
[20] = system: EKVX NSCLC; details: 10 µM

Measured: growth

c1ccc2c(c1)Sc1ccccc1S2
inactive: [1] 112% | [2] 93.2% | [3] 98.9% | [4] 99.4% | [5] 109% | [6] 94.3% | [7] 97.3% | [8] 111% | [9] 117% | [10] 99.2% | [11] 99.3% | [12] 108% | [13] 98.8% | [14] 112% | [15] 106% | [16] 113% | [17] 102% | [18] 101%

C=CC[N+](C)(C)C
inactive: [1] 111% | [2] 101% | [3] 97% | [4] 92.7% | [5] 100% | [6] 106% | [8] 94% | [9] 90.8% | [10] 101% | [11] 106% | [12] 102% | [13] 109% | [14] 108% | [15] 99.7% | [16] 118% | [17] 95.5% | [18] 105%

O=P(O)(O)OCC(O)CO (configuration not stated)
inactive: [1] 117% | [2] 98.5% | [3] 98.7% | [4] 110% | [5] 101% | [19] 104% | [6] 108% | [7] 100% | [8] 103% | [9] 99.6% | [11] 109% | [12] 101% | [13] 88.3% | [14] 106% | [16] 112% | [17] 106% | [18] 106%

N#CCCc1ccc(O)cc1
inactive: [1] 104% | [2] 107% | [3] 90.5% | [4] 113% | [5] 99.9% | [19] 95.4% | [6] 104% | [8] 98.5% | [9] 94.6% | [10] 102% | [11] 93.9% | [12] 95.6% | [13] 111% | [14] 106% | [15] 116% | [16] 110% | [17] 102% | [18] 116%

CC(=O)OCCO
inactive: [1] 143% | [2] 98.5% | [3] 90.3% | [4] 114% | [5] 105% | [19] 104% | [6] 109% | [7] 111% | [9] 107% | [11] 101% | [12] 102% | [13] 100% | [14] 113% | [15] 113% | [16] 110% | [17] 115% | [18] 110%

COCCCNC(=O)c1nnn2c1nc(N)c1cc(Cl)ccc12
inactive: [1] 74.2% | [2] 101% | [3] 71.7% | [4] 105% | [5] 104% | [19] 80.6% | [6] 96.4% | [8] 79.6% | [10] 96.9% | [11] 103% | [12] 109% | [13] 90.7% | [14] 79.2% | [15] 78.6% | [16] 81.1% | [17] 90.4% | [18] 93.9%

CC(C)=CC(=O)OC(=O)C=C(C)C
inactive: [1] 108% | [2] 100% | [3] 94.5% | [4] 102% | [5] 105% | [6] 124% | [8] 101% | [9] 94.7% | [10] 109% | [11] 99.7% | [12] 104% | [13] 119% | [14] 96.8% | [15] 106% | [16] 101% | [17] 120% | [18] 117%

CC(C)(C)c1cc(O)c(C(C)(C)C)cc1O
inactive: [1] 86.6% | [2] 87.4% | [3] 90.3% | [5] 92.4% | [6] 58.5% | [7] 80.4% | [8] 73.2% | [9] 92.5% | [10] 54.1% | [11] 93% | [12] 97.2% | [13] 74.6% | [14] 125% | [15] 110% | [16] 99.2% | [17] 98.8% | [18] 100%

O=C(O)CCCc1ccccc1
inactive: [20] 116% | [2] 101% | [3] 94.9% | [4] 98.9% | [5] 108% | [19] 108% | [6] 121% | [7] 102% | [8] 98.4% | [9] 96.9% | [10] 110% | [11] 96.7% | [12] 104% | [13] 117% | [14] 110% | [15] 121% | [16] 121% | [17] 118% | [18] 103%
